# Reference: PubChem BioAssay AID1159580 (chemical genetic matrix, 2015)
# In all, about 5,500 compounds went through this assay and about 2,000 (36%) were called active. Another 18% or so got no clear call; they are omitted. The list shows a part of the results. Unmarked numbers belong to inactive results. No stated cut-off is given here; in the data, active means normalized growth mostly below about 0.91 (no sharp cut-off); inconclusive means no clear call, values can overlap the other calls; inactive means mostly above about 0.92.
# Experiment: chemical genetic growth profiling, strain panel (AID 1159580);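 further: tested at 20 µM; growth read once vehicle control cultures reached saturation at 30 °C; 1 = growth at the plate median or of vehicle wells; lower values mean less growth of the strain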
# Settings: S. cerevisiae deletion strains, growth OD
smiles,measurement,setting,value
O=C1C(NCc2ccccc2)=C(NCc2ccccc2)C(=O)c2ccccc21,normalized growth,"locus YAR019C, strain CDC15, hits give low values",0.929
same,normalized growth,"locus YBL105C, strain PKC1, hits give low values",0.915
same,normalized growth,"locus YBR135W, strain CKS1, hits give low values",0.918
same,normalized growth,"locus YBR136W, strain MEC1, hits give low values",0.913
same,normalized growth,"locus YBR160W, strain CDC28, hits give low values",0.92
same,normalized growth,"locus YDL017W, strain CDC7, hits give low values",0.922
same,normalized growth,"locus YDL028C, strain MPS1, hits give low values",0.904
same,normalized growth,"locus YDL101C, strain DUN1, hits give low values",0.916
same,normalized growth,"locus YDL108W, strain KIN28, hits give low values",0.897
same,normalized growth,"locus YDL132W, strain cdc53, hits give low values",0.907
same,normalized growth,"locus YDL214C, strain PRR2, hits give low values",0.869
same,normalized growth,"locus YDR052C, strain DBF4, hits give low values",0.931
same,normalized growth,"locus YDR054C, strain cdc34, hits give low values",0.921
same,normalized growth,"locus YDR226W, strain ADK1, hits give low values",0.893 (active)
same,normalized growth,"locus YDR477W, strain SNF1, hits give low values",0.839
same,normalized growth,"locus YER123W, strain YCK3, hits give low values",0.845
same,normalized growth,"locus YER133W, strain GLC7, hits give low values",0.839
same,normalized growth,"locus YFL009W, strain cdc4, hits give low values",0.902
same,normalized growth,"locus YFL029C, strain CAK1, hits give low values",0.913
same,normalized growth,"locus YFR003C, strain YPI1, hits give low values",0.912
same,normalized growth,"locus YFR019W, strain FAB1, hits give low values",0.942
same,normalized growth,"locus YFR028C, strain CDC14, hits give low values",0.881 (active)
same,normalized growth,"locus YGR040W, strain KSS1, hits give low values",0.825
same,normalized growth,"locus YGR052W, strain FMP48, hits give low values",0.893
same,normalized growth,"locus YGR092W, strain DBF2, hits give low values",0.744
same,normalized growth,"locus YHR030C, strain SLT2, hits give low values",0.885
same,normalized growth,"locus YHR079C, strain IRE1, hits give low values",0.979
same,normalized growth,"locus YHR082C, strain KSP1, hits give low values",0.883
same,normalized growth,"locus YHR205W, strain SCH9, hits give low values",0.931
same,normalized growth,"locus YIL147C, strain SLN1, hits give low values",0.895
same,normalized growth,"locus YJL095W, strain BCK1, hits give low values",0.886
same,normalized growth,"locus YJL128C, strain PBS2, hits give low values",0.885
same,normalized growth,"locus YJL157C, strain FAR1, hits give low values",0.833
same,normalized growth,"locus YJR016C, strain ILV3, hits give low values",0.898 (active)
same,normalized growth,"locus YJR066W, strain TOR1 (second series), hits give low values",0.775
same,normalized growth,"locus YJR066W, strain TOR1, hits give low values",0.879
same,normalized growth,"locus YKL048C, strain ELM1, hits give low values",0.829
same,normalized growth,"locus YKL067W, strain YNK1, hits give low values",0.862
same,normalized growth,"locus YKL101W, strain HSL1, hits give low values",0.875
same,normalized growth,"locus YKL193C, strain SDS22, hits give low values",0.906
same,normalized growth,"locus YKL203C, strain TOR2, hits give low values",0.84
same,normalized growth,"locus YLR113W, strain HOG1, hits give low values",0.895
same,normalized growth,"locus YLR133W, strain CKI1, hits give low values",0.856
same,normalized growth,"locus YLR403W, strain SFP1, hits give low values",0.802
same,normalized growth,"locus YML070W, strain DAK1, hits give low values",0.871
same,normalized growth,"locus YMR001C, strain CDC5, hits give low values",0.896
same,normalized growth,"locus YMR205C, strain PFK2 (second series), hits give low values",0.878
same,normalized growth,"locus YMR277W, strain FCP1, hits give low values",0.903
same,normalized growth,"locus YNL006W, strain LST8, hits give low values",0.923
same,normalized growth,"locus YNL020C, strain ARK1, hits give low values",0.845
same,normalized growth,"locus YNL161W, strain CBK1, hits give low values",0.922
same,normalized growth,"locus YNL183C, strain NPR1, hits give low values",0.904
same,normalized growth,"locus YNL207W, strain RIO2, hits give low values",0.874 (active)
same,normalized growth,"locus YNL222W, strain SSU72, hits give low values",0.925
same,normalized growth,"locus YNL307C, strain MCK1 (second series), hits give low values",0.842
same,normalized growth,"locus YOL078W, strain AVO1, hits give low values",0.911
same,normalized growth,"locus YOL136C, strain PFK27, hits give low values",0.884
same,normalized growth,"locus YOR061W, strain CKA2, hits give low values",0.817
same,normalized growth,"locus YOR119C, strain RIO1, hits give low values",0.784
same,normalized growth,"locus YOR231W, strain MKK1, hits give low values",0.954
same,normalized growth,"locus YOR329C, strain SCD5, hits give low values",0.935
same,normalized growth,"locus YPL031C, strain PHO85, hits give low values",0.837
same,normalized growth,"locus YPL153C, strain RAD53, hits give low values",0.826
same,normalized growth,"locus YPL204W, strain HRR25, hits give low values",0.827
same,normalized growth,"locus YPL209C, strain IPL1, hits give low values",0.934
same,normalized growth,"locus YPL256C, strain CLN2, hits give low values",0.986
same,normalized growth,"locus YPR025C, strain CCL1, hits give low values",0.93
same,normalized growth,"locus YPR106W, strain ISR1, hits give low values",0.899
same,normalized growth,"locus YPR111W, strain DBF20, hits give low values",0.91
same,normalized growth,"strain NNK1, hits give low values",0.902
same,normalized growth,"strain TSCII, hits give low values",0.907
